This test has as its target AMP-activated protein kinase, AMPK (Homo sapiens) (UniProt P54646+O43741+P54619+Q9UGJ0+Q9Y478+Q13131+Q9UGI9). As to the kind of experiment: AMP-dependent Kinase enzyme assay. An in vitro enzyme assay that detects ADP turnover that is directly proportional to AMPK activity. This uses naive AMPK that is activated during the assay with MK-8722. The format is functional. The arrangement: scale not given: direction of the effect not stated beside the values. To be noted: 30 µM.
For `c1cncc(OC2CCN(CCn3cc4ccccc4n3)CC2)c1`, the Percent Effect was 13.1%.
Take `COCCOc1ncccc1NCc1nc2ccccc2n1C`: the Percent Effect was 7.32%.
Take `O=C(c1ccc(-n2cnnc2)cc1Cl)N1CCCC2(CCNC2)C1` (centres undefined): the Percent Effect is 0.724%.
For `Cc1cc(CN(C)C(C(=O)O)c2cccc(C(F)(F)F)c2)on1` (centres undefined) the value was 3.9%; for `COc1ccccc1CN(Cc1nc(Cc2ccccc2)no1)C1CC1`, 12.8%; for `CN1CCN(CCCOc2ccccc2CN2C[C@H]3CC[C@H]2C3)CC1`, -5.02%.
For `CCCc1nc(C(=O)NC(COC)c2ccnn2C)cs1` (centres undefined) the value was -0.17%; for `O=C(COc1cc(Cl)cc(Cl)c1)NCc1nncn1C1CC1`, -6.22%.
Take `O=C(c1ccnc(CC2COc3ccccc3C2)c1)N1CCCC1` (centres undefined): the Percent Effect turned out to be 7.97%.
`CC(C)c1cc(C(=O)N(Cc2ccncc2)CC2CCCO2)no1` (centres undefined): the Percent Effect is -4.12%.
Take `O=C(Cn1cc(I)cn1)N1CCNC1=O`: the Percent Effect turned out to be 0.6%.
Regarding `CN1CC(C(=O)NCCc2ccc3c(c2)OCO3)CC1=O` (centres undefined), the Percent Effect amounted to 3.69%.
As to `CCCn1ncc(C(=O)N2CCCC(OCc3ccccn3)C2)c1C` (centres undefined), the Percent Effect is -1.18%.
For the compound `O=C(CCn1ccnc1)N1CC[C@H](Oc2cccc(F)c2)[C@@H](O)CC1`, the Percent Effect is -2.81%.
Regarding `CCCn1nnnc1COC(=O)C1COc2ccccc2O1` (centres undefined), the Percent Effect was determined as 3%.
Consider `CSCC(C)(O)CNS(=O)(=O)c1ccc(Br)cc1` (centres undefined), for which the Percent Effect is -4.9%.
In the case of `COc1ccc(OC)c(C(C(=O)O)N2CCSCC2)c1` (centres undefined), the Percent Effect was 0.166%.
As to `COc1ccc(Cl)cc1C(=O)N1C[C@H](C(C)C)[C@@H](N)C1`, the Percent Effect came out at 6.24%.
Regarding `Cc1ccccc1Cc1nc(CSc2nnc(N)n2C2CC2)no1`, the Percent Effect is 7.43%.

(Values after ChEMBL document CHEMBL3988442, “University of Dundee, Small-Polar-MMV Screening Library” (2021).)
